Several values for one entry are separate records, joined by “and”; a condition that tells them apart may be missing. Identical values can stand only once. The whole screen tested about 5,500 compounds, of which about 2,000 (36%) were called active. Another 18% or so got no clear call; they are omitted. No stated cut-off is given here; in the data, active means normalized growth mostly below about 0.91 (no sharp cut-off); inconclusive means no clear call, values can overlap the other calls; inactive means mostly above about 0.92. The list shows a part of the results.
Assay: chemical genetic growth profiling, strain panel (AID 1159580);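 further: tested at 20 µM; growth read once vehicle control cultures reached saturation at 30 °C; 1 = growth at the plate median or of vehicle wells; lower values mean less growth of the strain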
Conditions: S. cerevisiae deletion strains, growth OD

Measured: normalized growth

CCCC(C)(COC(N)=O)COC(=O)NC(C)C (stereo unspecified)
inactive: locus YAL021C, strain ccr4, hits give low values 1 | locus YAL026C, strain drs2, hits give low values 0.99 | locus YAL030W, strain snc1, hits give low values 0.98 | locus YAL040C, strain CLN3, hits give low values 0.989 | locus YBL061C, strain skt5, hits give low values 1 | locus YBR009C, strain hhf1, hits give low values 0.983 | locus YBR021W, strain FUR4, hits give low values 0.991 | locus YBR023C, strain chs3, hits give low values 1.01 | locus YBR171W, strain sec66, hits give low values 1 | locus YBR229C, strain ROT2, hits give low values 0.954 | locus YBR231C, strain swc5, hits give low values 1.01 | locus YBR279W, strain paf1, hits give low values 1 | locus YCL011C, strain gbp2, hits give low values 0.996 | locus YCL016C, strain dcc1, hits give low values 0.985 | locus YCL029C, strain bik1, hits give low values 0.977 | locus YCL061C, strain MRC1, hits give low values 1 | locus YCL069W, strain vba3, hits give low values 0.992 | locus YCR088W, strain abp1, hits give low values 0.998 | locus YDL005C, strain med2, hits give low values 1 | locus YDL035C, strain GPR1, hits give low values 0.951 | locus YDL040C, strain nat1, hits give low values 1 | locus YDL074C, strain BRE1, hits give low values 0.974 | locus YDL101C, strain DUN1, hits give low values 0.982 | locus YDL134C, strain PPH21, hits give low values 0.965 | locus YDL185W, strain tfp1, hits give low values 0.945 | locus YDL192W, strain arf1, hits give low values 0.965 | locus YDR001C, strain nth1, hits give low values 0.974 | locus YDR069C, strain doa4, hits give low values 1.01 | locus YDR101C, strain arx1, hits give low values 0.983 | locus YDR137W, strain rgp1, hits give low values 0.966 | locus YDR150W, strain NUM1, hits give low values 0.983 | locus YDR159W, strain sac3, hits give low values 0.986 | locus YDR162C, strain NBP2, hits give low values 0.94 | locus YDR195W, strain ref2 1 | locus YDR297W, strain sur2, hits give low values 0.991 | locus YDR318W, strain mcm21, hits give low values 0.979 | locus YDR334W, strain swr1, hits give low values 0.979 | locus YDR335W, strain msn5, hits give low values 0.989 | locus YDR363W, strain ESC2, hits give low values 0.976 | locus YDR388W, hits give low values 0.979 | locus YDR392W, strain spt3, hits give low values 0.952 | locus YDR502C, strain sam2, hits give low values 0.984 | locus YEL003W, strain gim4, hits give low values 0.986 | locus YEL037C, strain rad23, hits give low values 0.993 | locus YEL061C, strain CIN8 (second series), hits give low values 0.975 | locus YEL061C, strain CIN8, hits give low values 0.982 | locus YER002W, strain NOP16, hits give low values 0.995 | locus YER015W, strain faa2, hits give low values 1.01 | locus YER016W, strain bim1, hits give low values 0.986 | locus YER110C, hits give low values 0.964 | locus YER111C, strain swi4, hits give low values 0.973 | locus YER155C, strain BEM2 (second series), hits give low values 1.04 | locus YER155C, strain BEM2, hits give low values 0.99 | locus YER167W, strain BCK2, hits give low values 0.989 | locus YFR010W, strain ubp6, hits give low values 0.985 | locus YGL078C, strain dbp3, hits give low values 0.981 | locus YGL086W, strain mad1, hits give low values 0.98 | locus YGL167C, strain pmr1, hits give low values 0.991 | locus YGL173C, strain kem1, hits give low values 0.993 | locus YGL227W, strain vid30, hits give low values 0.987 | locus YGL240W, strain doc1, hits give low values 1.02 | locus YGL248W, strain PDE1, hits give low values 0.991 | locus YGL253W, strain hxk2, hits give low values 0.978 | locus YGR078C, strain PAC10, hits give low values 0.988 | locus YGR135W, strain pre9, hits give low values 1 | locus YGR229C, strain SMI1, hits give low values 0.971 | locus YGR252W, strain gcn5, hits give low values 0.989 | locus YHR013C, strain ard1, hits give low values 0.967 | locus YHR027C, strain rpn1, hits give low values 1.01 | locus YHR030C, strain SLT2, hits give low values 0.992 and 0.979 | locus YHR079C, strain IRE1 (second series), hits give low values 0.989 | locus YHR079C, strain IRE1, hits give low values 0.974 | locus YHR094C, strain hxt1, hits give low values 0.969 | locus YHR129C, strain ARP1, hits give low values 0.988 | locus YHR142W, strain chs7, hits give low values 0.982 | locus YHR200W, strain rpn10, hits give low values 0.967 | locus YIL066C, strain RNR3, hits give low values 0.975 | locus YIL073C, strain SPO22, hits give low values 0.981 | locus YIL125W, strain kgd1, hits give low values 0.969 | locus YIR030C, strain dcg1, hits give low values 0.978 | locus YJL092W, strain hpr5, hits give low values 0.988 | locus YJL095W, strain BCK1 (second series), hits give low values 0.998 | locus YJL095W, strain BCK1, hits give low values 1.02 and 0.977 | locus YJL115W, strain asf1, hits give low values 0.962 | locus YJL129C, strain trk1, hits give low values 0.983 | locus YJL134W, strain LCB3, hits give low values 0.976 | locus YJL154C, strain vps35, hits give low values 0.992 | locus YJL164C, strain tpk1, hits give low values 0.966 | locus YJL166W, strain qcr8, hits give low values 1.01 | locus YJL168C, strain set2, hits give low values 0.981 | locus YJL187C, strain SWE1 (second series), hits give low values 0.987 | locus YJR043C, strain POL32, hits give low values 0.965 | locus YJR066W, strain TOR1, hits give low values 0.965 | locus YJR075W, strain HOC1, hits give low values 0.997 | locus YKL009W, strain mrt4, hits give low values 1.03 | locus YKL068W, hits give low values 0.971 | locus YKL085W, strain MDH1 (second series), hits give low values 0.982 | locus YKL085W, strain MDH1, hits give low values 0.982 | locus YKL160W, strain elf1, hits give low values 1 | locus YKR001C, strain vps1, hits give low values 0.97 | locus YKR026C, strain gcn3, hits give low values 0.989 | locus YKR091W, strain srl3, hits give low values 0.97 | locus YLL001W, strain dnm1, hits give low values 1.02 | locus YLL026W, hits give low values 1 | locus YLL041C, strain sdh2, hits give low values 1.01 | locus YLR027C, strain aat2, hits give low values 0.993 | locus YLR039C, strain RIC1, hits give low values 0.974 | locus YLR058C, strain SHM2, hits give low values 0.978 | locus YLR102C, strain apc9, hits give low values 0.982 | locus YLR113W, strain HOG1, hits give low values 0.978 | locus YLR221C, strain rsa3, hits give low values 1.01 | locus YLR258W, strain gsy2, hits give low values 0.986 | locus YLR262C, strain YPT6 (second series), hits give low values 0.991 | locus YLR262C, strain YPT6, hits give low values 0.911 | locus YLR268W, strain sec22, hits give low values 0.969 | locus YLR320W, strain mms22, hits give low values 0.985 | locus YLR330W, strain CHS5, hits give low values 0.985 | locus YLR342W, strain FKS1 (second series), hits give low values 0.995 | locus YLR342W, strain FKS1, hits give low values 1.02 | locus YLR357W, strain rsc2, hits give low values 0.949 | locus YLR370C, strain arc18, hits give low values 1.01 | locus YLR371W, strain rom2, hits give low values 0.959 | locus YLR384C, strain iki3, hits give low values 1 | locus YLR418C, strain cdc73, hits give low values 1.01 | locus YML016C, strain PPZ1, hits give low values 0.986 | locus YML032C, strain rad52, hits give low values 0.97 | locus YML120C, strain ndi1, hits give low values 1 | locus YML124C, strain tub3, hits give low values 0.986 | locus YMR058W, strain fet3, hits give low values 0.973 | locus YMR078C, strain ctf18, hits give low values 0.964 | locus YMR125W, strain sto1, hits give low values 0.975 | locus YMR129W, hits give low values 0.985 | locus YMR205C, strain PFK2, hits give low values 1 | locus YMR223W, strain ubp8, hits give low values 1 | locus YMR231W, strain pep5, hits give low values 0.999 | locus YMR263W, strain SAP30, hits give low values 0.99 | locus YMR307W, strain GAS1, hits give low values 0.942 | locus YNL067W, strain RPL9B, hits give low values 0.992 | locus YNL071W, strain lat1, hits give low values 1 | locus YNL128W, strain TEP1, hits give low values 0.97 | locus YNL153C, strain GIM3, hits give low values 0.995 | locus YNL175C, strain NOP13, hits give low values 0.988 | locus YNL183C, strain NPR1, hits give low values 0.925 | locus YNL197C, strain WHI3, hits give low values 0.95 | locus YNL209W, strain ssb2, hits give low values 0.983 | locus YNL224C, strain SQS1, hits give low values 0.996 | locus YNL233W, strain BNI4, hits give low values 1 | locus YNL248C, strain rpa49, hits give low values 0.921 | locus YNL250W, strain rad50, hits give low values 0.961 | locus YNL271C, strain bni1, hits give low values 0.979 | locus YNL298W, strain CLA4, hits give low values 0.972 | locus YNL307C, strain MCK1, hits give low values 0.979 | locus YNL322C, strain KRE1 (second series), hits give low values 1.01 | locus YNL322C, strain KRE1, hits give low values 0.995 | locus YNR049C, strain mso1, hits give low values 0.986 | locus YNR052C, strain pop2, hits give low values 0.974 | locus YOL012C, strain htz1 1.03 | locus YOL147C, strain pex11, hits give low values 0.991 | locus YOR001W, strain rrp6, hits give low values 1.02 | locus YOR061W, strain CKA2, hits give low values 0.962 | locus YOR069W, strain VPS5, hits give low values 0.984 | locus YOR070C, strain gyp1, hits give low values 0.992 | locus YOR080W, strain dia2, hits give low values 1.01 | locus YOR083W, strain WHI5 (second series), hits give low values 0.975 | locus YOR083W, strain WHI5, hits give low values 1.03 | locus YOR106W, strain vam3, hits give low values 1.02 | locus YOR136W, strain idh2, hits give low values 0.973 | locus YOR144C, strain elg1, hits give low values 0.984 | locus YOR184W, strain ser1, hits give low values 0.965 | locus YOR231W, strain MKK1, hits give low values 0.981 | locus YOR265W, strain rbl2, hits give low values 1 | locus YOR270C, strain vph1, hits give low values 0.968 | locus YOR290C, strain snf2, hits give low values 0.982 | locus YOR316C, strain cot1, hits give low values 0.948 | locus YPL051W, strain arl3, hits give low values 1.02 | locus YPL055C, strain LGE1, hits give low values 0.988 | locus YPL078C, strain atp4, hits give low values 1.01 | locus YPL106C, strain sse1, hits give low values 0.984 | locus YPL240C, strain hsp82, hits give low values 1 | locus YPL241C, strain CIN2, hits give low values 0.999 | locus YPL256C, strain CLN2, hits give low values 0.965 | locus YPR119W, strain clb2, hits give low values 0.977 | locus YPR141C, strain kar3, hits give low values 0.956 | locus YPR163C, strain tif3, hits give low values 0.975 | locus YPR167C, strain met16, hits give low values 0.985 | strain wtn01, hits give low values 0.996
